Screening data as filed in PubChem BioAssay.
In the library only some 9.2% were active in any assay of this set; here they are far more common.
ELG1 DNA repair: qHTS screen for small molecules that inhibit ELG1-dependent DNA repair in human embryonic kidney (HEK293T) cells expressing luciferase-tagged ELG1 | Potency, µM (titrated, usually from 46.1 µM), inactives show top-dose activity change, negative = inhibition, actives largely listed as inhibitors | HEK293T ELG1-luciferase reporter, luminescence, 16 h; DNA damage induced by 5-fluorouridine | 330,000 tested, 2.3% active; further: on the % scale 0 is the no-effect control and ±100 the full control effect; nearly all actives have a fitted effect of over 55% in size
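Luminescence from the luciferase reporter, measured 30 min after ONE-Glo reagent at room temperature, was the read-out. Beforehand, 2,000 cells per well were exposed for 16 hr at 37 °C to 5-fluorouridine together with compound or vehicle.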
SMN2 splice enh: qHTS Assay for Enhancers of SMN2 Splice Variant Expression. 210,000 tested, 2.8% active. HEK293 SMN2-luciferase splicing reporter, luminescence, 30-36 h. Potency, µM (doses to about 46.1 µM), for inactives: at the highest dose activity change, positive = activation, most hits filed as activators; further: % of control where 0% means no effect; nearly all actives have a fitted effect of over 55% in size
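HEK293 cells carry an SMN2 […]–luciferase reporter in which exon 7 inclusion puts luciferase in frame. Cells were plated 10-12 h before compound addition, then incubated 30-36 h at 37C. ONE-Glo luminescence was read; sodium butyrate at 4.5 mM final served as control.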
ELG1 genotoxic: qHTS screen for small molecules that induce genotoxicity in human embryonic kidney (HEK293T) cells expressing luciferase-tagged ELG1. Potency, µM (titrated, usually from 46 µM), inactives show at the highest dose activity change, positive = activation, hits mostly activators. HEK293T ELG1-luciferase reporter, luminescence, 16 h. 330,000 tested, 1.3% active. AID 504466, 2011; further: % of control where 0% means no effect; nearly all actives have a fitted effect of over 60% in size
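16 hr compound incubation (37 °C, 5% CO2) of HEK293T cells carrying luciferase-tagged ELG1; luciferase then measured by ONE-Glo luminescence after 30 min at RT.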
Rab9 prom act: qHTS Assay for Rab9 Promoter Activators; Huh7 Rab9 promoter-luciferase reporter, luminescence, 24 h; Potency, µM (highest dose often 9.22 µM), inactives show top-dose activation, negative = inhibition, hits mostly activators; 320,000 tested, 2.8% active; AID 485297, 2010; further: % of control where 0% means no effect; nearly all actives have a fitted effect of over 60% in size
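Huh7 cells stably carrying a Rab9 promoter-luciferase reporter, 1500 cells per well in OP-MEM I with 10% FBS, treated with compound 24 hours at 37C. Luciferase activity read by luminescence after 10 minutes with Amplite reagent.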
NPC1 promoter act: qHTS Assay for NPC1 Promoter Activators | Huh7 NPC1 promoter luciferase reporter, 24 h | Potency, µM (top dose mostly 9.22 µM), for inactives: at the highest dose activation, most hits filed as activators | 320,000 tested, 2.4% active | AID 485313, 2010; further: % of control where 0% means no effect; nearly all actives have a fitted effect of over 60% in size
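Stably transfected Huh7 (NPC1 promoter→luciferase), 1500 cells/well in Opti-MEM + 10% FBS, 2 h settle, then compound 24 h at 37 °C. Luminescence after 10 min with Amplite reagent.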
FLuc modulator: qHTS profiling assay for firefly luciferase inhibitor/activator using purifed enzyme and Km concentrations of substrates (counterscreen for miR-21 project). Luciferin 4-monooxygenase (Photinus pyralis), P08659. purified FLuc, Km substrates, luminescence inhibition. Potency, µM (top dose mostly 57.5 µM), inactives show at the top dose activity change, negative = inhibition, actives largely listed as inhibitors. 360,000 tested, 6.9% active;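 further: plate controls were vehicle for no effect and reference inhibitor for full effect; nearly all actives have a fitted effect of over 55% in size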
Target sequence (P08659 whole entry, looked up): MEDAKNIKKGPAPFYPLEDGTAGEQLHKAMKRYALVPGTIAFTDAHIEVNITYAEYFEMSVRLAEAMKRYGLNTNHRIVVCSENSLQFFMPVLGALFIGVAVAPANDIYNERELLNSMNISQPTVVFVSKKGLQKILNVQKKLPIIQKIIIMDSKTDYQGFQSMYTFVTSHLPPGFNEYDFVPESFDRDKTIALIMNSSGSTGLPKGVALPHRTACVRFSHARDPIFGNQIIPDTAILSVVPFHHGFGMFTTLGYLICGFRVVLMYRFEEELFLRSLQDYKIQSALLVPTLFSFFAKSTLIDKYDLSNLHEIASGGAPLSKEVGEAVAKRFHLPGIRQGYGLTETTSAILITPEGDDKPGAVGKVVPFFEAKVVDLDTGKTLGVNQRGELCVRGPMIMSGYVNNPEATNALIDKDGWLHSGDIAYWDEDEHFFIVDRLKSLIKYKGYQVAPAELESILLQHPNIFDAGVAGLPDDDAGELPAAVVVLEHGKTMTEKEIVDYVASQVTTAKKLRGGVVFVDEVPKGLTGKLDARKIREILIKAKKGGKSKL
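Biochemical qHTS of compounds, final roughly 60 µM downward over six points, against 10 nM purified firefly luciferase using Km concentrations of substrates (10 uM D-luciferin, 10 uM ATP) in Tris acetate pH 7.5 buffer; luminescence output.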
Starred values were filed as active, the others as inactive; ? = inconclusive; / = not tested or not shown; [ ] = another dose, or the depositor's remark. The call rests on the fitted dose curve; in most records, active means well fitted curve in the direction sought with a large enough effect; inconclusive means small, poorly fitted or top-dose-only effect, or another doubt; inactive means no such curve, though single readings can be large; an effect the other way counts as inactive or inconclusive. Potency means the concentration at half of the fitted maximal effect.

SMILES	ELG1 DNA repair	SMN2 splice enh	ELG1 genotoxic	Rab9 prom act	NPC1 promoter act	FLuc modulator
O=C(O)c1cccc(NC(=O)c2cn(-c3ccccc3)nc2-c2cccc(Br)c2)c1	15.9%	/	-0.1%	-4.9%	1.4%	?
CNc1cc(C)c(C#N)c2nc3ccccc3n12	-10.0%	/	-6.0%	-0.7%	-0.8%	3.9%
Cc1cccc(-n2ncc3c(NC4CCCCC4)ncnc32)c1	?	?	?	2µM*	4.47µM*	1.51µM*
CCNC(=O)COc1ccc(F)cc1C(=O)c1cnn(-c2ccccc2)c1	14.0%	/	6.0%	2.0%	0.8%	-0.5%
COC(=O)C(C)Oc1ccc(-c2nccc(-c3cccs3)n2)cc1 (stereo unspecified)	?	?	10.7%	24.0%	18.1%	16.9µM*
Cc1ccc(OCC(O)Cn2c3ccccc3c3ccccc32)cc1 (stereo unspecified)	-23.9%	-15.9%	-2.1%	-4.9%	-5.0%	-2.2%
CCOc1cc(/C=N/NC(=O)CSc2nnc(C)s2)ccc1OCc1ccccc1Cl	3.3%	7.9%	0.4%	1.5%	-0.1%	1.3%
C(=N\Nc1nc2ccccc2s1)/c1ccco1	?	1.58µM*	?	1.26µM*	2.24µM*	1.2µM*
Cc1nn(-c2ccccc2)c(N)c1C(c1ccc(C(C)C)cc1)c1c(C)nn(-c2ccccc2)c1N	8.2µM*	0.1%	-8.6%	-0.5%	-1.5%	4.0%
Cc1ccc(N(CCC#N)C(=O)CSc2nc3ccccc3c(=O)[nH]2)cc1	-2.6%	/	1.4%	-3.3%	-1.7%	/
O=c1c(N2CCCCC2)csc2ccc(F)cc12	/	/	/	/	/	6.01µM*
CCc1ccccc1NC(=O)c1cccc(NC(=O)/C=C/c2ccco2)c1	?	10.8%	-1.8%	?	1.2%	3.01µM*
OC[C@@H](O)[C@@H](O)[C@@H](O)[C@@H](O)c1nc2ccc(Cl)cc2[nH]1	/	-7.9%[9.22 µM]	/	/	/	/
O=C(O)c1cccc(NC(=O)c2ccccc2NC(=O)c2ccco2)c1	-11.2%	/	0.9%	-2.0%	-4.6%	?
Cc1cccc(NCc2nc3ccccc3n2C)c1	?	?	11.6µM*	3.16µM*	?	23.9µM*
Cc1ccc(Cl)cc1NC(=O)CN1C(=O)CCc2ccccc21	/	/	/	/	/	-1.5%
Cc1ccc(C(=O)NCC(c2cccnc2)N2CCc3ccccc3C2)cc1C (stereo unspecified)	/	/	/	/	/	2.69µM*
O=[N+]([O-])c1cc(CN2CCOCC2)c2cccnc2c1O	-11.0%	-67.9%	-3.8%	15.3%	-13.4%	3.9%
Cc1ccccc1OCC(=O)Nc1ccc(N2CCN(C)CC2)c(Cl)c1	?	/	?	28.7%	?	12µM*
CCOC(=O)c1ccc(N2CCN(c3cccc(Cl)c3)CC2)c(NC(=O)Nc2ccc(OC)cc2OC)c1	/	/	/	/	/	-1.2%
Nc1nc(CSCCO)nc(Nc2ccccc2)n1	13.1%	12.9%	6.3%	2.4%	-0.2%	4.1%
CCOc1ccc(-c2cc(CCCC(=O)NCCc3ccc(SC)cc3)no2)cc1	/	11.8%	/	/	/	12µM*
Cc1oc2ncnc(N3CCCCC3)c2c1C(=O)N1CCN(c2ccc(Cl)cc2)CC1	/	/	/	/	/	-2.0%
Cc1nc(C(C)NC(=O)c2cc(COc3ccc(C)c(C)c3)on2)c(C)s1 (stereo unspecified)	?	/	?	3.16µM*	2.82µM*	9.53µM*
COc1cc2c(cc1OC)C1O[C@](CCCCN3C(=O)c4ccccc4C3=O)(C2)OC2=C1C(=O)CCC2	/	/	/	-6.1%[1.84 µM]	1.7%[1.84 µM]	0.2%[11.5 µM]
SMILES	ELG1 DNA repair	SMN2 splice enh	ELG1 genotoxic	Rab9 prom act	NPC1 promoter act	FLuc modulator
COc1ccccc1C(=O)NC(=S)Nc1ccc(N2CCN(C(=O)c3ccco3)CC2)cc1	13µM*	/	-10.7%	-19.2%	-9.1%	-5.8%
O=C(O)c1cc(-c2ccccc2)nc2nc(N3CCCCC3)sc12	18.5%	4.7%	13.3%	-0.1%	-2.4%	16.9µM*
CCOC(=O)C1CCN(c2cc3c(cc2NC(=O)c2ccc(Cl)cc2)n(C)c(=O)n3C)CC1	/	-2.6%	/	/	/	1.9%
COc1ccc(-c2nn(-c3ccccc3)cc2C(=O)Nc2ccc(C(=O)O)cc2)cc1	-8.7%	/	-1.4%	-2.0%	3.9%	10.7µM*
CCN(CCCNC(=O)c1nn(-c2ccc(C)cc2)c(=O)c2c1c1ccccc1n2C)c1cccc(C)c1	/	-6.8%	/	/	/	0.0%
CCCCCCN(C(=O)CCCCCN1C(=O)NC(c2ccccc2-c2ccccc2)C(C(=O)OCc2ccccc2)=C1C)C(C(=O)NCCCC)c1ccc(OCC(=O)OC)c(C(=O)OC)c1 (stereo unspecified)	/	-12.0%	/	/	/	/
COc1ccc(-c2cc(-c3ccc(F)cc3)nc3c2COc2ccc(F)cc2-3)cc1	/	6.1%	/	/	/	-6.1%
OCC1CCN(Cc2cn(Cc3ccccc3)nc2-c2cc3ccccc3o2)CC1	-13.3%	/	-0.3%	0.6%	-1.6%	1.4%
C=CCS/C(N)=N\N=C\c1c(O)ccc2ccccc12	?	/	?	2.82µM*	-0.5%	4.78µM*
O=C(O)/C(=C1/OC(=O)c2ccccc21)c1ccccc1	10.0%	-10.4%	-5.4%	4.8%	1.6%	-1.2%
O=C(Nc1nccs1)c1cc(-c2ccncc2)nc2ccccc12	-16.7%	-3.1%	-11.0%	0.6%	-4.8%	0.2%
Cc1ccc(-c2c(=O)n(OCc3ccccn3)c3ccccc3[n+]2[O-])cc1	?	/	4.4%	-8.7%	-9.0%	1.1%
CCc1nnc(NC(=O)CSc2ccc(-c3ccc(C)cc3)nn2)s1	?	?	?	?	?	2.39µM*
C/C(=N\NC(=O)c1ccc2c(c1)OCO2)c1ccc2c(c1)OCO2	?	15.8µM*	9.8%	3.55µM*	?	13.5µM*
CCOC(=O)c1cccc(N/C=C/C(=O)c2ccc(OC)c(OC)c2)c1	?	64.4%	?	1.58µM*	0.631µM*	10.7µM*
Cn1cnc2c(N/N=C/c3cccs3)ncnc21	?	/	?	1.78µM*	3.55µM*	8.49µM*
NC(=O)c1ccccc1NC(=O)CSc1nc2ccccc2c(=O)[nH]1	-1.3%	/	-3.7%	7.4%	0.3%	0.5%
O=C1/C(=C\c2cccs2)Sc2ccc3ccccc3c21	?	15.3%[1.84 µM]	3.66µM*	20.1%	-2.9%	0.601µM*
Cc1cc(SCC(=O)c2ccccc2)nc2ccccc12	/	8.1%[9.22 µM]	/	/	/	/
CCCCc1c(C)c2ccc(OCC(C)=O)cc2oc1=O	?	15.8µM*	5.17µM*	2.82µM*	3.16µM*	19µM*
CC(C)/C=C/CN1CCCC(N2CCN(c3cccc(Cl)c3)CC2)C1 (stereo unspecified)	5.4%	/	-3.5%	-0.1%	7.9%	4.1%
